# Measured values published in the supplement of paper PMC6555819.
# System: RARa:RXR (NR concentration 270 nM, RXRa partner concentration 90 nM)
# Assay: PBM binding z-score (relative to random genomic background probes); higher = stronger binding; sequences stand for … in GC…GCGATTGACAGCGTAGAATGAAGG
# In short: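 Antibodies against each partner of ligand-free nuclear receptor dimers (one per run) detected binding on custom Agilent 4×180K protein-binding microarrays after 1 h incubation. The double-stranded probes had 34-nt variable regions carrying direct-repeat seeds, single-nucleotide variants, half-site ablations and random human genomic background sequences. Binding z-scores, from regression-normalized fluorescence, use the random background probes as reference.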
row,Sequence,PBM binding z-score
1,CAAACTAGGACAAGAGGTCAAAGTCCGCTTCCCG,5.92
2,GGAACAAGGGCAAAGTTGATAGCATCTGTCGACG,0.948
3,ACTTACGGGTCAAAGAGGTTATAGCACGCGTATA,4.84
4,CCGACTGGGGCATAAGGTTACCAGAAGCCAGCCC,1.84
5,ACTATTAGTTGAGACGAGAGCAACCGATAGGTTG,-0.313
6,TCGAGTAGGTTAGTCAGGGCATTCAGCCAACATA,0.135
7,TCGAGTAGGTGAGGGGCATTCAGAATGGCGTCGA,-0.0572
8,ATATGTAGGTTAAGGTTCATTCAGGTTGGTTCGC,3.48
9,AGAATGAGGTTATTCGTAGATCAGGGAAGAAAGT,1.98
10,GCGACTGGGGCACAGCAGGTTACCATAAGGTTGG,0.435
11,GGAACGCGGGCATTCGAGTTGATAGCATGGCGAT,-0.652
12,CCTACTGGGCTACGAAAGGTCATTGATTCAGTGA,5.44
13,ACTTACCGGTCAACGAGGTTATAGCACGCGTATA,2.38
14,CTCGAAAGGTCGTGCTCAGGTGAGGATACCAAAC,3.92
15,GCTATGAGTTGAAAGGGCAACCGAATGATTCTCG,2.66
16,ATTTGTAGGTTAAGGGTCATTCAGGTTGGTTCGC,6.91
17,TATTGTAGATCAAGCAGGTTAAGAAAGCCTGAGT,0.378
18,CGTCATAGTTCAACTAAGGTAACGTAAAGCACGC,2.73
19,TGTCAAAGTTCAAAGGTAACCTAAGTATCCACAC,6.39
20,CGTCCATGGTCAGAGAGGTCAGTGAATGCCGAGT,2.87
21,ACTCGGAGGACAAAGGTCAGAGGTACGCCAGTGA,4.61
22,CTCGAAAGGTCGGTTTAGGTGAGTATACGGATAA,1.64
